This note sets out measurements from PubChem BioAssay (Tox21).

Active and inactive are the calls of the source. Entries that show only a call come without a potency. Calls follow the shape of the dose curve; as a rule, active = well fitted curve in the direction sought with a large enough effect in the repeat runs; inconclusive = weak or mixed curves; inactive = flat fitted curve, though single readings scatter. Positions of bridges follow the written chain, without caps; N, C: chain ends. Residues, ends and D or L forms follow the SMILES beside them.

This assay is described as follows: qHTS assay to test for compound auto fluorescence at 535 nm (green) in HepG2 cell free culture (AID 720686). The conditions noted are these: Cell-free medium, green autofluorescence 485/535 nm; series mostly up to 46 µM. The text has this: U.S. Tox21 Program National Center for Advancing Translational Sciences [NCATS] NIH Chemical Genomics Center [NCGC] U.S. Environmental Protection Agency [EPA] National Institutes of Environmental Health Sciences [NIEHS] National Toxicology Program [NTP] U.S. Food and Drug Administration [FDA] Tox21 Assay Overview: Compound auto fluorescence often interferes with screening of the compound library against various biological targets and signaling pathways. Some of these compounds may have fluorophoric properties. Such properties may interfere with the assay outputs resulting in false positives and/or negatives. To decrease such complications and ensure the compound activities are relevant in terms of biological response, the Tox21 10K compound library was screened for auto fluorescence. From the fluorophores used as reporter signals in our screening assays, the auto fluorescence equivalencies of compounds against three fluorophores have been evaluated: Triamterene, Fluorescein and Rose Bengal sodium for blue, green and red fluorescence, respectively. The fluorescence intensities were measured using Excitation/Emission wavelengths at 405/460nm, 485/535nm and 540/590nm for blue, green and red labels, respectively. This assay includes the green fluorescence data.
Tox21 Assay Protocol Summary: 5 uL of culture medium (MEM containing 10% FBS) per well was dispensed into black wall/clear bottom 1536-well plates using a Multidrop Combi Dispenser (ThermoFisher Scientific, Waltham, MA). After 23 nL compound or DMSO vehicle was transferred into assay plate by a pintool work station (Kalypsys, San Diego, CA), fluorescence intensities in the assay plates were measured by an Envision (PerkinElmer, Shelton, CT) plate reader using three labels for measuring blue, green and red fluorescence at […] 460, 535 and 590nm respectively.
For orientation: In qHTS, concentration-response curves come from the screen itself.
On to `CC(C)CCC[C@@H](C)[C@H]1CC(=O)C2=C3CC[C@H]4C[C@@H](O)CC[C@]4(C)[C@H]3CC[C@@]21C`, for which the Potency result is “inactive”.

Regarding `C[C@H]1C[C@@H]2[C@H]([C@@H](O)C[C@@]3(C)[C@H]2CC[C@]3(O)C(=O)COC(=O)CCC(=O)O)[C@@]2(C)C=CC(=O)C=C12`, the Potency result is “inactive”.

Turning to `CO/N=C(\C(=O)N[C@@H]1C(=O)N2C(C(=O)O)=C(CSC(=O)c3ccco3)CS[C@H]12)c1csc(N)n1`, the Potency result is “inactive”.

As to `Cc1cc(-n2c(=O)[nH]c(=O)n(C)c2=O)ccc1Oc1ccc(S(=O)(=O)C(F)(F)F)cc1`, the Potency entry was “inactive”.

Take `CC(C)c1nc(N(C)S(C)(=O)=O)nc(-c2ccc(F)cc2)c1/C=C/C(O)CC(O)CC(=O)O` (stereo not given): the Potency result was “inactive”.

Turning to `COc1cc2[nH]c(C)c(CCN3CCN(c4ccccc4)CC3)c2cc1OC`, the Potency result is “inactive”.

As for `O=[N+]([O-])c1c(Cl)cccc1-c1c[nH]cc1Cl`, the Potency entry is “inactive”.

On to `C=C1CC[C@H](O)CC1=C/C=C1\CCC[C@]2(C)[C@@H]([C@H](C)CCCC(C)(C)O)CC[C@@H]12`, for which the Potency result was “inactive”.

For the molecule `CCCCCCCC(=O)CC[C@@H]1[C@@H](C/C=C\CCCC(=O)OC(C)C)[C@@H](O)C[C@H]1O`, the Potency result was “inactive”.

Turning to `Cc1c(O)cc2c(c1C)O[C@](C)(CCC[C@H](C)CCC[C@H](C)CCCC(C)C)CC2`, the Potency entry is “inactive”.

`COc1cc2c(cc1OC)CC(=O)N(CCCN(C)C[C@H]1Cc3cc(OC)c(OC)cc31)CC2`: the Potency result was “inactive”.

As for `CCNC(=O)[C@@H]1CCCN1C(=O)[C@H](CCCN=C(N)N)NC(=O)[C@H](CC(C)C)NC(=O)[C@@H](Cc1c[nH]c2ccccc12)NC(=O)[C@H](Cc1ccc(O)cc1)NC(=O)[C@H](CO)NC(=O)[C@H](Cc1c[nH]c2ccccc12)NC(=O)[C@H](Cc1cnc[nH]1)NC(=O)[C@@H]1CCC(=O)N1`, the Potency entry was “inactive”.

Turning to `CO[C@@H]1[C@@H](O[C@@H]2O[C@H](C)[C@@H](O[C@H]3C[C@@](C)(O)[C@@H](OC(=O)CC(C)C)[C@H](C)O3)[C@H](N(C)C)[C@H]2O)[C@@H](CC=O)C[C@@H](C)C(=O)/C=C/C2OC2C[C@@H](C)OC(=O)C[C@H]1OC(C)=O` (stereo not given in full), the Potency entry is “inactive”.

As for `CCSc1ccc2c(c1)N(CCCN1CCN(C)CC1)c1ccccc1S2`, the Potency entry was “inactive”.

On to `COC(=O)C1=C(C)NC(C)=C(C(=O)O[C@H]2CCN(Cc3ccccc3)C2)[C@H]1c1cccc([N+](=O)[O-])c1`, for which the Potency entry is “inactive”.

Consider `CCCCCCCCCCCCCCCC(=O)O[C@@H]1[C@@H](O)[C@@H](O)[C@@H]([C@H](NC(=O)[C@@H]2C[C@@H](CCC)CN2C)[C@H](C)Cl)O[C@@H]1SC`, for which the Potency result is “inactive”.

For the molecule `CCN(CC)CCOC(=O)c1cccnc1`, the Potency entry is “inactive”.

As to `CC(C(=O)O)c1ccc(N2Cc3ccccc3C2=O)cc1` (stereo not given), the Potency result was “inactive”.

Take `CN(C(=O)CO)c1c(I)c(C(=O)NCC(O)CO)c(I)c(C(=O)NCC(O)CO)c1I` (stereo not given): the Potency entry was “inactive”.

On to `Cc1cc(Nc2ccccc2C(=O)O)ccc1Cl`, for which the Potency result was “inactive”.

Turning to `NC[C@@H]1O[C@H](O[C@H]2[C@@H](O)[C@H](O[C@@H]3[C@@H](O)[C@H](N)C[C@H](N)[C@H]3O[C@H]3O[C@H](CN)[C@@H](O)[C@H](O)[C@H]3N)O[C@@H]2CO)[C@H](N)[C@@H](O)[C@@H]1O`, the Potency entry was “inactive”.

As to `C[C@]12C=CC(=O)N[C@@H]1CC[C@@H]1[C@@H]2CC[C@]2(C)[C@@H](C(=O)Nc3cc(C(F)(F)F)ccc3C(F)(F)F)CC[C@@H]12`, the Potency result is “inactive”.

On to `CCN(CC)CCOc1ccc2nc(N(C)C)sc2c1`, for which the Potency entry was “inactive”.

Turning to `O=S(=O)(O)CCCS(=O)(=O)O`, the Potency result is “inactive”.

Consider `Cc1ccccc1OCC(O)CNCCOc1ccc(C(N)=O)cc1` (stereo not given), for which the Potency result is “inactive”.

Consider `NCCCC[C@H](NC(=O)[C@@H]1CCCN1C(=O)[C@@H]1CSSC[C@H](NC(=O)CNC(=O)CNC(=O)CN)C(=O)N[C@@H](Cc2ccc(O)cc2)C(=O)N[C@@H](Cc2ccccc2)C(=O)N[C@@H](CCC(N)=O)C(=O)N[C@@H](CC(N)=O)C(=O)N1)C(=O)NCC(N)=O` (H-GGGCYFQNCPKG-NH2; disulfide 4-9), for which the Potency result was “inactive”.

For the molecule `NC(=O)c1ccc[n+]([C@@H]2O[C@H](COP(=O)([O-])OP(=O)(O)OC[C@H]3O[C@@H](n4cnc5c(N)ncnc54)[C@H](O)[C@@H]3O)[C@@H](O)[C@H]2O)c1`, the Potency result was “inactive”.

For `COc1ccc(CCNC[C@H](O)c2ccc(O)cc2)cc1OC`, the Potency entry is “inactive”.

As for `O=C(O)C1CCCN1` (stereo not given), the Potency entry is “inactive”.

For the molecule `CCOC(=O)Oc1c(OC)cc(C(=O)O[C@@H]2C[C@@H]3CN4CCc5c([nH]c6cc(OC)ccc56)[C@H]4C[C@@H]3[C@H](C(=O)OC)[C@H]2OC)cc1OC`, the Potency result is “inactive”.

Turning to `CCCCCCCCCCCC(=O)N(CCO)CCO`, the Potency entry is “inactive”.

Turning to `COc1ccc(C[C@H](C)NC[C@@H](O)c2ccc(O)c(NC=O)c2)cc1`, the Potency result was “inactive”.

As for `CCC(=O)OCC(=O)[C@@]1(OC(=O)CC)[C@H](C)C[C@H]2[C@@H]3CCC4=CC(=O)C=C[C@]4(C)[C@@]3(F)[C@@H](O)C[C@@]21C`, the Potency result was “inactive”.

For `O=C(O)c1cc(N=Nc2ccc(O)c(C(=O)O)c2)ccc1O`, the Potency entry was “inactive”.

Turning to `CC(C)(C)c1ccc(CN2CCN(C(c3ccccc3)c3ccc(Cl)cc3)CC2)cc1` (stereo not given), the Potency entry is “inactive”.

With `O=C(OCc1ccccc1)c1cccnc1`, the Potency entry is “inactive”.

For `CO/N=C(\C(=O)N[C@@H]1C(=O)N2C(C(=O)O)=CCS[C@H]12)c1csc(N)n1`, the Potency result is “inactive”.

For the molecule `O=C[C@H](O)[C@@H](O)[C@H](O[C@H]1O[C@H](CO)[C@@H](O[C@H]2O[C@H](CO)[C@@H](O)[C@H](O)[C@H]2O)[C@H](O)[C@H]1O)[C@H](O)CO`, the Potency entry was “inactive”.

With `CN(CC(=O)N1CCOCC1)Cc1c(Cl)cccc1NC(=O)c1ccccc1`, the Potency result is “inactive”.

As to `CCc1ccc2c(c1)N(CC(C)CN(C)C)c1ccccc1S2` (stereo not given), the Potency entry was “inactive”.
